PolyA inh: yeast polyadenylation inhibition | S. cerevisiae SKY197-pL101 polyadenylation reporter, beta-gal luminescence; efflux-impaired pdr1/pdr3 knockout yeast; score 100 = 6 SD above DMSO | activity score, % at 12 µM | 300,000 compounds, 0.02% hits;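 active = lowest replicate activity score at least 50, where 100 means six control SD above control mean; inconclusive = lowest score under 50 but half or more replicates reach 50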;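 note: yeast exposed to compound for 9 h at 30 °C; higher score means more reporter readthrough which indicates perturbed polyadenylation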
PfM18AAP inh: PfM18AAP enzyme inhibition. recombinant PfM18AAP, H-Glu-NHMec fluorogenic cleavage. inhibition, % at 7.35 µM. 290,000 compounds, 1.2% hits. AID 1822;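 active = inhibition above the campaign mean inhibition over all tested compounds plus 3 SD, cut at about 28% in these data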
ALR inh: inhibitors of human sulfhydryl oxidase ALR; purified ALR, DTT oxidation, H2O2 HRP-luminol luminescence; P55789; inhibition, % (test concentration not listed); 290,000 compounds, 3.8% hits; AID 485317;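 active = mean replicate inhibition above about 79%, with every replicate also reaching it, limit read from the data; inconclusive = only one of the two criteria met; inactive = mean below limit and not every replicate reaching it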
CaV13 ICDI inh: Disruptors of the CACNA1D IQ motif to Ca2+-dependent inactivation inhibitor domain association, primary screening, Förster resonance energy transfer in intact living …. HEK cells, CFP/YFP FRET ICDI-IQ, plate reader, 10 min; percent FRET-ratio fall versus neutral wells. inhibition, % at 12.3 µM. 340,000 compounds, 0.098% hits;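 active = mean replicate inhibition of at least 30% and at least 1% of replicates passing that level; inconclusive = only one of the two criteria is met; inactive = neither criterion is met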
IDE cell inh: inhibitors of human insulin-degrading enzyme in cells. HEK cells, FAbetaB cleavage, fluorescence polarization. inhibition, % at 5.59 µM. 320,000 compounds, 0.41% hits. AID 434962;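 active = percent inhibition above the average of all tested compounds plus 3 SD, set per screening campaign, cut at about 16% in these data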;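 note: IDE supplied by intact live HEK cells; FP after avidin binding of uncleaved biotin substrate so inhibition keeps polarization high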
IDE act: IDE (human) activation, cell-based; P14735; HEK cells, FAbeta-B cleavage, fluorescence polarization; 0% vehicle, 100% cell-free pure enzyme wells; activation, % at 5.96 µM; 340,000 compounds, 0.073% hits; AID 493087;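 active = activation above the mean of all tested compounds plus 3 SD, set per screening campaign, cut at about 17% in these data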
Of the large screens only hits and unclear results are named; the others gave an inactive call. In the library only some 4.1% were active in any assay of this set; here they are far more common.

CC(C)CCOc1ccc(CO[C@@H]2[C@H]3OC(C)(C)O[C@H]3O[C@@H]2C(O)CO)cc1 (some centres undefined)	ALR inh 86.6
COc1ccc(NC2CCCCC2NS(=O)(=O)c2ccc(C)cc2)cc1 (centres undefined)	ALR inh 87
Cn1c(=O)[nH]c(=O)c2c1nc(NCCCO)n2CCCc1ccccc1	none
COc1ccc(NC2CCCN(C(=O)CCN3Cc4ccccc4C3=O)C2)cc1 (centres undefined)	ALR inh 99
CC(=O)N=c1c(C#N)cc2c(=O)n3ccccc3nc2n1CCCOC(C)C	CaV13 ICDI inh active (no result: ALR inh, IDE act)
Cc1[nH]n2c(=O)cc(-c3ccc([N+](=O)[O-])cc3)nc2c1-c1ccccc1	ALR inh 89.3
O=C(C[n+]1ccccc1)N/N=C/c1ccc(C(=O)O)cc1	none (no result: PolyA inh, PfM18AAP inh)
CCOc1ccc(/C=C(\C#N)C(=O)NC2CC2)c(OCC)c1	none (no result: PfM18AAP inh)
C=CCn1c(-c2cccn(Cc3cccc(Cl)c3)c2=O)n[nH]c1=S	none
CSc1nc2ccc(S(=O)(=O)N3CCOCC3)cc2s1	none
COc1ccc(NCCNc2ccc(OC)cc2)cc1	ALR inh inconclusive
COC(=O)c1ccc(NC(=O)CSc2nnc(-c3cccnc3)o2)cc1	ALR inh 99 (no result: PfM18AAP inh)
Cc1cccc(NC(=O)CNC(=O)[C@H](CCc2ccccc2)NC(=O)[C@H]2O[C@@H](n3cnc4c(N)ncnc43)[C@H](O)[C@@H]2O)c1C	none (no result: PolyA inh, PfM18AAP inh, ALR inh, IDE cell inh, IDE act)
O=C1CCC(C(=O)N2CCCC(Nc3ccc(F)cc3)C2)=NN1 (centres undefined)	ALR inh 82
CCc1ccccc1N1C(=O)CC(N2CCc3ccccc32)C1=O (centres undefined)	ALR inh 99
COCCn1c(SCC(=O)Nc2ccc(S(=O)(=O)N3CCOCC3)cc2)nc2ccccc21	none (no result: ALR inh)
O=C(CNCc1cccs1)Nc1ccc(N2CCCCCC2)cc1	ALR inh 99
O=C1Nc2ccc([N+](=O)[O-])cc2OC1CCN1CCN(c2ccccc2)CC1 (centres undefined)	ALR inh 94
CC(=O)c1cccc(S(=O)(=O)NCCC(=O)O)c1	none
COc1cccc(CN(C)Cc2c(O)ccc3ccccc23)c1	none (no result: ALR inh)
O=C(CSc1nc(=O)n(CCCN2CCOCC2)c2c1CCC2)Nc1ccc([N+](=O)[O-])cc1	ALR inh 98 (no result: PfM18AAP inh)
CC1CN(c2ccccn2)C(C)CN1C(=S)Nc1ccccc1 (centres undefined)	none (no result: PolyA inh, PfM18AAP inh, ALR inh, IDE cell inh)
CNCC(O)CN(c1ccccc1)c1ccccc1 (centres undefined)	ALR inh 99
Cc1ccc(NN2C(=O)C=C(c3ccccc3)C2=O)cc1	none (no result: ALR inh, IDE cell inh, IDE act)
CC(C)(C)c1nnc(SCC(=O)Nc2ccc(N3CCCCC3)cc2)n1N	ALR inh 99.2 (no result: PolyA inh, PfM18AAP inh)
Cc1ccc(Cn2cc(/C=N/Nc3ccc([N+](=O)[O-])cn3)c3ccccc32)cc1	PfM18AAP inh 54
COc1ccc(CCC(=O)N2CCCC(Nc3ccc(OC)cc3)C2)cc1 (centres undefined)	ALR inh 99
N=C1/C(=C\c2ccc(Br)o2)C(=O)N=C2SC(CC(=O)N3CCCCC3)=NN12	ALR inh 97
CSCCC(NC(=O)c1ccccc1Cl)C(=O)Nc1ccncc1 (centres undefined)	none (no result: PolyA inh, PfM18AAP inh, ALR inh, IDE cell inh)
COc1cc(/C=C/C(=O)OCC(=O)N2CC(=O)Nc3ccccc32)ccc1O	ALR inh 96
CC(C)OP(=O)(c1ccc(N(C)C)cc1)C(O)c1ccc(N(C)C)cc1 (centres undefined)	ALR inh 98
NC(=O)c1nc(-c2cccs2)nc2c1[nH]c(=O)n2-c1ccc(F)cc1	none
COc1cc(CNc2ccc3[nH]c(=O)[nH]c3c2)ccc1OCc1ccccc1Cl	none
CN1/C(=C/C=C(/C#N)C(N)=O)C(C)(C)c2ccccc21	ALR inh 92.0 (no result: CaV13 ICDI inh)
CCOc1ccc(NC(=S)NCCCn2ccnc2)cc1	none
CCCCc1c(-c2ccccc2OC)ncn1Cc1cccc(C)c1	none (no result: PolyA inh, PfM18AAP inh, ALR inh, IDE cell inh, IDE act)
Cc1nc2cc(N)ccc2n1C1CCCCC1	ALR inh 99.7
CCOC(=O)CC(NCc1ccc(OC)c(OCC)c1)c1ccc(C)cc1 (centres undefined)	none
CC(=O)N1CCN(c2ccc(Nc3nc(C)nc4c3oc3ccccc34)cc2)CC1	ALR inh 96 (no result: PfM18AAP inh, CaV13 ICDI inh)
Cc1ccc(/C=C2/C(=N)N3N=C(CC(=O)N4CCCC4)SC3=NC2=O)o1	none
Nc1c(C(=O)NCC2CCCO2)sc(=S)n1-c1ccccc1 (centres undefined)	ALR inh 85 (no result: CaV13 ICDI inh)
Cc1ccc(-c2nc3cnccn3c2Nc2ccc3c(c2)OCO3)o1	none (no result: ALR inh)
CCCCNc1c(-c2ccc(SC(C)CC)cc2)nc2ccc(Cl)cn12 (centres undefined)	none (no result: PolyA inh, PfM18AAP inh, ALR inh, IDE cell inh, IDE act)
O=C(CSc1nc2ccccc2[nH]1)c1ccc(Cl)s1	none (no result: ALR inh)
CCN(CC)CCn1c2c(c(SCC(=O)Nc3nc(C)cs3)nc1=O)CCCC2	ALR inh 98 (no result: PfM18AAP inh)
Cc1ccc(NC(=O)Cn2nnc3ccccc32)c(C)c1	none
COc1ccccc1NC(=O)CSCC(N)=O	ALR inh 94.0
Cc1cs/c(=N\N=C2CCCCC2)n1Cc1ccco1	ALR inh 96.2
CSCCC(NC(=O)c1ccccc1Cl)C(=O)NCCc1ccccn1 (centres undefined)	none (no result: PolyA inh, PfM18AAP inh)
COC(=O)Nc1ccc(S(=O)(=O)N2CCC(C(=O)N(C)C3CCCCC3)CC2)cc1	ALR inh 92.2
Cc1ccc2[nH]cc(CCNC(=O)c3cccnc3)c2c1	ALR inh 96.4
CC(C)N1C(=O)CC(Nc2ccc(N3CCOCC3)cc2)C1=O (centres undefined)	ALR inh 99
Cc1ccc(S(=O)(=O)CCC(=O)c2ccc(O)cc2O)cc1	ALR inh 97.7
CCCC(=O)N=C1SC2CS(=O)(=O)CC2N1c1ccc(CC)cc1 (centres undefined)	none (no result: CaV13 ICDI inh)
CC[n+]1c(/C=C/N(C)c2ccccc2)oc2ccc(F)cc21	PfM18AAP inh 30.7
O=C(CNc1cc([N+](=O)[O-])ccc1NCCO)Nc1cccc(S(=O)(=O)N2CCCCC2)c1	ALR inh 97.2 (no result: PolyA inh, PfM18AAP inh)
Cc1cccc(NC(=S)NNC(=O)c2nn(C)cc2Cl)c1	ALR inh 89 (no result: CaV13 ICDI inh)
O=C(CN1C(=O)NC2(CCCc3ccccc32)C1=O)N1CCN(C(=O)c2ccco2)CC1 (centres undefined)	none
CCN1CCN(C(=O)CCNC(=O)Cn2cnc3ccccc3c2=O)CC1	none (no result: ALR inh)

Screens: PubChem BioAssay, several laboratories
